Assay results published in PubChem BioAssay (NCI).
Several values for one entry are separate records, joined by “and”; a condition that tells them apart may be missing. Identical values can stand only once. The panel holds about 83,000 compounds, 20% with a hit somewhere; the sample as a whole holds those more often.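 The test compound was applied at a single concentration to cells in 96-well plates for 48 hours, and percent growth was recorded.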 Activity calls are given as the source filed them. The calls were made as follows: active = growth percent below 10; inactive = the rest.

These compounds were tested on A549/ATCC NSCLC (assay: NCI-60 one-dose screen, 48 h (100 = growth as untreated, 0 = no growth, -100 = all killed)). Details: 10 µM unless noted.
CC/C(=C(/c1ccc(O)cc1)c1ccc(OCCN2CCCCCC2)cc1)c1ccc(Cl)cc1 was tested, and the growth was 70.6% (inactive). In the case of C=C(C)[C@@H]1CC[C@]2(C(=O)N3CCN(C)CC3)CC[C@]3(C)[C@H](CC[C@@H]4[C@@]5(C)CC(CCCNC(C)=O)(CCCNC(C)=O)[C@H](OC(C)=O)C(C)(C)[C@@H]5CC[C@]43C)[C@@H]12, the growth is reported as 102% (inactive). For CCN(c1cc(-c2ccc(CN3CCC(/C=C/S(=O)(=O)c4ccccc4)CC3)cc2)cc(C(=O)NCc2c(C)cc(C)[nH]c2=O)c1C)C1CCOCC1, the growth was 66.1% (inactive). For Nc1nc(N)c2c(n1)NC(c1ccc(Cl)cc1)CC(c1cccc(Nc3ccncc3)c1)=N2 (configuration not stated), the growth was 30.6% (inactive). With C=C(c1ccc(C(=O)O)cc1)c1cc2c(cc1C)C(C)(C)CCC2(C)C the growth was 52.1% (inactive) and 31.2% (inactive). For O=C1OCC2=C1C(c1cccc([N+](=O)[O-])c1)c1cc3c(cc1N2CCO)CCC3 (configuration not stated), the growth was 11.7% (inactive). In the case of CCN(CC)/C([O-])=c1\cccc\c1=C1\N=C(c2ccccc2)N=C1[n+]1ccc(-c2ccccc2)cc1, the growth is reported as 97.9% (inactive). For Cc1nc(-n2[nH]c(=O)ccc2=O)sc1N=Nc1ccccc1, the growth was 104% (inactive). Cc1ccc(-c2nc3nc(-c4ccccc4)nc(N4CCCNCC4)c3o2)cc1 was tested, and the growth was -66.5% (active). In the case of O=C([C@H]1C[C@H]1c1ccc(S(F)(F)(F)(F)F)cc1)N1CCN(c2cc(Cl)ccc2C(F)(F)F)CC1, the growth is reported as 81.5% (inactive). OB(O)c1ccsc1-c1nc2ccc3[nH]ncc3c2c2c1CCCC2 was tested, and the growth was 46.7% (inactive). CC[C@]12CN3CCc4c([nH]c5ccccc45)[C@@](C(=O)OC)(c4cc5c(cc4OC)N(C)[C@H]4[C@@](O)(C(=O)OC)[C@H](OC(C)=O)[C@]6(CC)C=CCN7CC[C@]54[C@@H]76)CC(C3)[C@H]1O2 (some centres not stated) was tested, and the growth was 20.9% (inactive). With COC(=O)N/N=C/c1c[n+]([O-])c2ccccc2[n+]1[O-] the growth was 93.1% (inactive). Cn1ccnc1CN1CCSC(C(=O)Nc2ccccc2)C1 (configuration not stated) was tested, and the growth was 83.8% (inactive). With CCNC(=O)Oc1ccc(/C(=C(/C)Cc2ccc(OC)cc2)c2ccc(OCCN(CC)CC)cc2)cc1 the growth was 51.7% (inactive). Cc1ccc(-c2nc(C#N)c(S(=O)(=O)N(C)C)o2)cc1 was tested, and the growth was 102% (inactive). COCCn1cc(-c2nc(-c3cn(CCOC)c4ncccc34)cs2)c2ccccc21 was tested, and the growth was 70.8% (inactive). With Nc1nc2ccccc2c2c(=O)c3ccc(Cl)cc3sc12 the growth was 94.7% (inactive). In the case of CC[C@]1(O)CC2CN(CCc3c([nH]c4ccccc34)C(C(=O)OC)(c3cc4c(cc3OC)N(C=O)[C@H]3[C@@](O)(C(=O)OC)[C@H](OC(C)=O)[C@]5(CC)[C@@H]6C[C@@H]6CN6CC[C@]43[C@@H]65)C2)C1 (some centres not stated), the growth is reported as 17.9% (inactive). For CN1CCN(CCCN2c3ccccc3Sc3ccc(Cl)cc32)CC1, the growth was 73.9% (inactive) and 80.4% (inactive). In the case of Nc1ncc(-c2ccc3ncnc(N4CCc5ccc(Cl)cc54)c3c2)cc1C(F)(F)F, the growth is reported as 13.5% (inactive). For CC(C)(C)c1cc(NC(=O)Nc2ccc(-c3cn4c(n3)sc3cc(OCCN5CCOCC5)ccc34)cc2)no1, the growth was 28.3% (inactive) and 17.3% (inactive). CC1(Cc2ccccc2)CC2=C(C(=O)O1)C(c1ccccc1)NC(=O)N2 (configuration not stated) was tested, and the growth was 112% (inactive). With COc1cc(C=O)ccc1Oc1ccc([N+](=O)[O-])cc1[N+](=O)[O-] the growth was 88.4% (inactive).

The compounds below were run on 786-0 renal in the same assay as above. Details: 10 µM unless noted.
In the case of COc1ccc(C/C(C)=C(/c2ccc(OCCN3CCCC3)cc2)c2ccc(OC(=O)NCc3ccccc3)cc2)cc1, the growth is reported as 69.8% (inactive). With CCN(CC)CCOc1ccc(/C(=C(\Cl)c2ccccc2)c2ccccc2)cc1 the growth was -65.1% (active) and 87.8% (inactive). Cc1ccc(/C=C2\COc3ccc(O)c(O)c3C2=O)cc1 was tested, and the growth was -71% (active). COc1ccc2c(c1)oc1c(C)c3c(c(C)c12)C(=O)N(Nc1ccccc1)C3=O was tested, and the growth was 92.8% (inactive). With CCC(=C(c1ccc(OCCCN(C)C)cc1)c1ccc(OCCCN(C)C)cc1)c1ccc(Cl)cc1 the growth was -86.8% (active). In the case of CCOC(=O)c1c(-c2ccc(C)cc2)c(C#N)c(=O)n(-c2cccc(C(F)(F)F)c2)c1N, the growth is reported as 102% (inactive). In the case of S=c1nc(CS)[nH]c2ccccc12, the growth is reported as 103% (inactive). With O=C(N/N=C/c1ccc(O)cc1O)c1cccc(Nc2ccnc(C(F)(F)F)c2)c1 the growth was 5.8% (active). CCN(CC)CCCN1C(=O)c2c(c(C)c3c(oc4cc(OC)ccc43)c2C)C1=O was tested, and the growth was -79% (active). With Cc1ccc(NC(=O)c2ccc(CN3CCN(C)CC3)cc2)cc1Nc1nccc(-c2cccnc2)n1 the growth was 95% (inactive) and 88.6% (inactive). In the case of COc1cc(/C=C2/C=C(c3ccc(C(C)(C)C)cc3)N(CCc3ccc(S(N)(=O)=O)cc3)C2=O)cc(OC)c1OC, the growth is reported as 29.7% (inactive). With O=c1c(/C=C/c2ccco2)nnc2sc(Nc3ccc(Cl)cc3)nn12 the growth was 103% (inactive). Nc1[nH]nc(Nc2ccccc2)c1-c1nc2ccccc2s1 was tested, and the growth was 10.2% (inactive). With CCCCCCCCn1ccc2cc(NC(=O)CN3CCN(c4nc(C)cc(N5CCCCC5)n4)CC3)ccc21 the growth was 88.4% (inactive). CC/C(=C(/c1ccc(O)cc1)c1ccc(OCCN2CCCCCC2)cc1)c1ccc(Cl)cc1 was tested, and the growth was 18.4% (inactive). With C=C(C)[C@@H]1CC[C@]2(C(=O)N3CCN(C)CC3)CC[C@]3(C)[C@H](CC[C@@H]4[C@@]5(C)CC(CCCNC(C)=O)(CCCNC(C)=O)[C@H](OC(C)=O)C(C)(C)[C@@H]5CC[C@]43C)[C@@H]12 the growth was 99.8% (inactive). CCN(c1cc(-c2ccc(CN3CCC(/C=C/S(=O)(=O)c4ccccc4)CC3)cc2)cc(C(=O)NCc2c(C)cc(C)[nH]c2=O)c1C)C1CCOCC1 was tested, and the growth was 71.1% (inactive). For Nc1nc(N)c2c(n1)NC(c1ccc(Cl)cc1)CC(c1cccc(Nc3ccncc3)c1)=N2 (configuration not stated), the growth was 41.9% (inactive). In the case of C=C(c1ccc(C(=O)O)cc1)c1cc2c(cc1C)C(C)(C)CCC2(C)C, the growth is reported as 79.1% (inactive) and 80.1% (inactive). For O=C1OCC2=C1C(c1cccc([N+](=O)[O-])c1)c1cc3c(cc1N2CCO)CCC3 (configuration not stated), the growth was 25.2% (inactive). With CCN(CC)/C([O-])=c1\cccc\c1=C1\N=C(c2ccccc2)N=C1[n+]1ccc(-c2ccccc2)cc1 the growth was 94.2% (inactive). With Cc1nc(-n2[nH]c(=O)ccc2=O)sc1N=Nc1ccccc1 the growth was 94.4% (inactive). For Cc1ccc(-c2nc3nc(-c4ccccc4)nc(N4CCCNCC4)c3o2)cc1, the growth was -97.1% (active). O=C([C@H]1C[C@H]1c1ccc(S(F)(F)(F)(F)F)cc1)N1CCN(c2cc(Cl)ccc2C(F)(F)F)CC1 was tested, and the growth was 89.3% (inactive). With OB(O)c1ccsc1-c1nc2ccc3[nH]ncc3c2c2c1CCCC2 the growth was 48.6% (inactive). For CC[C@]12CN3CCc4c([nH]c5ccccc45)[C@@](C(=O)OC)(c4cc5c(cc4OC)N(C)[C@H]4[C@@](O)(C(=O)OC)[C@H](OC(C)=O)[C@]6(CC)C=CCN7CC[C@]54[C@@H]76)CC(C3)[C@H]1O2 (some centres not stated), the growth was 19.6% (inactive). In the case of COC(=O)N/N=C/c1c[n+]([O-])c2ccccc2[n+]1[O-], the growth is reported as 93.8% (inactive). With Cn1ccnc1CN1CCSC(C(=O)Nc2ccccc2)C1 (configuration not stated) the growth was 98% (inactive). CCNC(=O)Oc1ccc(/C(=C(/C)Cc2ccc(OC)cc2)c2ccc(OCCN(CC)CC)cc2)cc1 was tested, and the growth was 53.8% (inactive). In the case of Cc1ccc(-c2nc(C#N)c(S(=O)(=O)N(C)C)o2)cc1, the growth is reported as 96.4% (inactive). With COCCn1cc(-c2nc(-c3cn(CCOC)c4ncccc34)cs2)c2ccccc21 the growth was 82.9% (inactive). With Nc1nc2ccccc2c2c(=O)c3ccc(Cl)cc3sc12 the growth was 99.1% (inactive). With CC[C@]1(O)CC2CN(CCc3c([nH]c4ccccc34)C(C(=O)OC)(c3cc4c(cc3OC)N(C=O)[C@H]3[C@@](O)(C(=O)OC)[C@H](OC(C)=O)[C@]5(CC)[C@@H]6C[C@@H]6CN6CC[C@]43[C@@H]65)C2)C1 (some centres not stated) the growth was 5.62% (active). For CN1CCN(CCCN2c3ccccc3Sc3ccc(Cl)cc32)CC1, the growth was 62.8% (inactive) and 72% (inactive). Nc1ncc(-c2ccc3ncnc(N4CCc5ccc(Cl)cc54)c3c2)cc1C(F)(F)F was tested, and the growth was 8.59% (active). In the case of CC(C)(C)c1cc(NC(=O)Nc2ccc(-c3cn4c(n3)sc3cc(OCCN5CCOCC5)ccc34)cc2)no1, the growth is reported as -9.92% (active) and 7.85% (active). For CC1(Cc2ccccc2)CC2=C(C(=O)O1)C(c1ccccc1)NC(=O)N2 (configuration not stated), the growth was 100% (inactive). For COc1cc(C=O)ccc1Oc1ccc([N+](=O)[O-])cc1[N+](=O)[O-], the growth was 102% (inactive).
